These results are taken from PubChem BioAssay (Tox21).

Values joined by “and” are separate entries in the source; they are usually repeats but may differ in a detail not shown here. Equal entries are not always repeated. Active and inactive are the calls of the source. Calls come from the whole dose curve.
% is set by controls: 0 for no effect and ±100 for the full control effect.

The nature of one assay: qHTS assay to identify small molecule agonists of the estrogen related receptor (ERR) signaling pathway from Tox21 library (AID 1224849). Note: nearly all actives have a fitted effect of over 15% in size. To be noted: ERR reporter cell line, ONE-Glo luciferase, 18 h; at 42.5 µM (top of the series). The text has this: National Center for Advancing Translational Sciences [NCATS]
NIH Chemical Genomics Center [NCGC]
U.S. Environmental Protection Agency [EPA]
National Institutes of Environmental Health Sciences [NIEHS]
National Toxicology Program [NTP]
Estrogen related receptors (ERRs), the first orphan nuclear receptors discovered, play an important role in the control of cellular energy metabolism. ERRs are required for high-energy production in response to the environmental challenges. ERR-alpha was also identified as an adverse marker for breast cancer progression; ERR-alpha-positive tumors have a poor prognosis. To screen and to identify environmental compounds that perturb the ERR signaling pathways could provide valuable information for potential therapeutic or preventive measures in the treatment of metabolic disease. For identifying ERR agonists, ERR cell line (provided by NTP) has been used to screen Tox21 10K library.
The ERR cells were dispensed at 2,000 cells/5 ul/well in 1536-well white plates using a Multidrop dispenser. After the assay plates were incubated at a 37 C/5% CO2 incubator for 6 hours, 23 nL of compounds dissolved in DMSO, positive and negative controls or DMSO only was transferred to the assay plate by a pin tool. The plates were incubated at 37 C for 18 hours. 4 ul/well of One-Glo reagent was added into the assay plates using a Flying Reagent Dispenser. After 30-minute incubation at room temperature, the luminescence intensity in the plates was measured using a ViewLux plate reader.
A general note: In qHTS, concentration-response curves come from the screen itself.
Turning to `O=c1cc[nH]c(=O)[nH]1`, the activity change, positive = activation is 5.28% (inactive).

`CCOC(=O)C(C)(C)Oc1ccc(Cl)cc1`: the activity change, positive = activation was 1.46% (inactive).

Consider `COC1=CC(=O)C[C@@H](C)[C@]12Oc1c(Cl)c(OC)cc(OC)c1C2=O`, for which the activity change, positive = activation is -32% (inactive).

In the case of `Oc1cccc(O)c1`, the activity change, positive = activation is 6.02% (inactive).

Turning to `CCCCCCCCOc1ccc(C(=O)c2ccccc2)c(O)c1`, the activity change, positive = activation was -7.25% (inactive).

As to `Cc1ccc(O)c(-n2nc3ccccc3n2)c1`, the activity change, positive = activation is 147% (active).

For the compound `CC(C)Cc1ccc(C(C)C(=O)O)cc1` (stereo not given), the activity change, positive = activation was 3.45% (inactive).

Take `O=C(O)CCCCC1CCSS1` (stereo not given): the activity change, positive = activation was 4.75% (inactive).

Take `CC1(C)O[C@@H]2[C@@H](CO[C@@]3(COS(N)(=O)=O)OC(C)(C)O[C@@H]23)O1`: the activity change, positive = activation was 1.2% (inactive).

Take `CCCCNC(=O)NS(=O)(=O)c1ccc(N)cc1`: the activity change, positive = activation is -4% (inactive).

Consider `CO[C@H]1C=CO[C@@]2(C)Oc3c(C)c(O)c4c(O)c(c(/C=N/N5CCN(C)CC5)c(O)c4c3C2=O)NC(=O)/C(C)=C\C=C[C@H](C)[C@H](O)[C@@H](C)[C@@H](O)[C@@H](C)[C@H](OC(C)=O)[C@@H]1C`, for which the activity change, positive = activation is -25.2% (inactive) and -32.7% (inactive).

As for `CCN(CC)CCOC(=O)c1ccc(N)cc1`, the activity change, positive = activation was 3.59% (inactive).

Turning to `NC(=O)N/N=C/c1ccc([N+](=O)[O-])o1`, the activity change, positive = activation is -13.7% (inactive).

As to `OCCCc1ccccc1`, the activity change, positive = activation was -1.08% (inactive).

`OC[C@@H](O)[C@@H](O)[C@H](O)[C@H](O)CO`: the activity change, positive = activation was 2.34% (inactive).

Still in this assay, the particulars now being: ERR reporter cell line, ONE-Glo luciferase, 18 h; at 92.4 µM (top of the series).
As to `C=C(C)OC(C)=O`, the activity change, positive = activation was 4.28% (inactive) and 3.36% (inactive).

As for `O=c1cc[nH]c(=O)[nH]1`, the activity change, positive = activation was 0.687% (inactive).

Turning to `CCOC(=O)C(C)(C)Oc1ccc(Cl)cc1`, the activity change, positive = activation was 1.63% (inactive) and -0.349% (inactive).

In the case of `COC1=CC(=O)C[C@@H](C)[C@]12Oc1c(Cl)c(OC)cc(OC)c1C2=O`, the activity change, positive = activation was -36.3% (inactive) and -39.4% (inactive).

In the case of `O=C1CCCCCN1`, the activity change, positive = activation is 0.0496% (inactive) and -0.16% (inactive).

Consider `Oc1cccc(O)c1`, for which the activity change, positive = activation is -15.4% (inactive) and -1.21% (inactive).

On to `CCCCCCCCOc1ccc(C(=O)c2ccccc2)c(O)c1`, for which the activity change, positive = activation was 6.94% (inactive) and -4.94% (inactive).

Take `Cc1ccc(O)c(-n2nc3ccccc3n2)c1`: the activity change, positive = activation was 109% (active) and 139% (active).

As for `CC(C)Cc1ccc(C(C)C(=O)O)cc1` (stereo not given), the activity change, positive = activation is -6.89% (inactive) and 1.38% (inactive).

On to `O=C(O)CCCCC1CCSS1` (stereo not given), for which the activity change, positive = activation is -0.498% (inactive) and 6.05% (inactive).

With `CC1(C)O[C@@H]2[C@@H](CO[C@@]3(COS(N)(=O)=O)OC(C)(C)O[C@@H]23)O1`, the activity change, positive = activation was -14.9% (inactive).

As to `COC(=O)C1CCC(C(=O)OC)CC1` (stereo not given), the activity change, positive = activation was 0.483% (inactive) and 7.26% (inactive) and 4.66% (inactive).

In the case of `O=C(OCc1ccccc1)c1ccccc1`, the activity change, positive = activation was 13.6% (inactive).

With `CN(C)C=O`, the activity change, positive = activation is 7.34% (inactive) and 6.88% (inactive).

As to `CCCCCCCC(=O)OCC(O)CO` (stereo not given), the activity change, positive = activation is 1.37% (inactive).

As to `Cc1cccc(C)c1O`, the activity change, positive = activation was 7.32% (inactive) and 4.77% (inactive).

On to `CCCCNC(=O)NS(=O)(=O)c1ccc(N)cc1`, for which the activity change, positive = activation was 2.9% (inactive).

Consider `CO[C@H]1C=CO[C@@]2(C)Oc3c(C)c(O)c4c(O)c(c(/C=N/N5CCN(C)CC5)c(O)c4c3C2=O)NC(=O)/C(C)=C\C=C[C@H](C)[C@H](O)[C@@H](C)[C@@H](O)[C@@H](C)[C@H](OC(C)=O)[C@@H]1C`, for which the activity change, positive = activation is -53.6% (inactive).

In the case of `CCN(CC)CCOC(=O)c1ccc(N)cc1`, the activity change, positive = activation is 2.93% (inactive).

Turning to `C=CCOC(=O)CC(C)C`, the activity change, positive = activation was 8.22% (inactive) and 2.25% (inactive).

For the compound `NC(=O)N/N=C/c1ccc([N+](=O)[O-])o1`, the activity change, positive = activation was -3.25% (inactive) and -34% (inactive).

Consider `OCCCc1ccccc1`, for which the activity change, positive = activation is 4.65% (inactive).

`O=C(O)CN(CC(=O)O)CC(=O)O`: the activity change, positive = activation is 0.123% (inactive) and 2.89% (inactive).

Consider `OC[C@@H](O)[C@@H](O)[C@H](O)[C@H](O)CO`, for which the activity change, positive = activation was 1.3% (inactive) and 3.91% (inactive).

In the case of `C=C(C)C(N)=O`, the activity change, positive = activation was 10.9% (inactive) and 3.35% (inactive).
